We go through 33 molecules from PubChem BioAssay (NCATS).

Inconclusive results are not listed. Where a call stands in place of a potency, no number is given. Activity calls are given as the source filed them. Calls come from the whole dose curve; as a rule, active = well fitted inhibition curve with a large enough effect; inconclusive = small, poorly fitted or top-dose-only effect; inactive = flat fitted curve, though single readings scatter.
Potency is the fitted concentration of half-maximal effect.

In this assay the test system is Zika virus NS2B-NS3 protease. The assay can be described thus: Primary screen GU AMC qHTS for Zika virus inhibitors (AID 1347154). Note: nearly all actives have a fitted effect of over 70% in size. The conditions noted are these: Zika NS2B-NS3 unlinked protease, AMC fluorogenic substrate; series mostly up to 54.1 µM. Put shortly: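 Unlinked Zika NS2B hydrophilic domain/NS3 protease domain noncovalent complex (25 nM final) in 10 mM Tris-HCl pH 8.0, 0.01% Tween 20, with AMC peptide substrate. Fluorescence (ex 340, em 450 nm) change over 15 min, room temperature; percent inhibition fitted to 4-parameter Hill equation.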
For orientation: qHTS replaces the single test concentration by a dilution series.
In the case of `C[C@@H]1[C@@H](C(=O)C[C@H]2O[C@@H]3O[C@]4(C)CC[C@@H]5[C@H](C)CC[C@@H]([C@H]2C)[C@@]35OO4)O[C@@H]2O[C@]3(C)CC[C@H]4[C@H](C)CC[C@@H]1[C@@]24OO3`, the Potency result is “inactive”.
Then `Oc1cccc2cccnc12`, with “inactive”.
Turning to `O=C(NC(O)C(Cl)(Cl)Cl)NC(O)C(Cl)(Cl)Cl` (stereo not drawn), the Potency result is “inactive”.
Then `O=P1(NCCCl)OCCCN1CCCl` (stereo not drawn), with “inactive”; and `C=CCN1CC[C@]23c4c5ccc(O)c4O[C@H]2C(=O)CC[C@@]3(O)[C@H]1C5`, with “inactive”.
On to `Cc1ccc(-c2nc3ccc(C)cn3c2CC(=O)N(C)C)cc1`, for which the Potency was 31.6 µM (active).
Then `COc1ccc(C(=O)c2c(C)n(CCN3CCOCC3)c3ccccc23)cc1`, with “inactive”; and `CCCN1CCC[C@@H]2Cc3nc(N)ncc3C[C@H]21`, with “inactive”; and `Cn1c(CCCC(=O)O)nc2cc(N(CCCl)CCCl)ccc21`, with “inactive”.
Then `CCOP(=S)(OCC)Oc1cc(C)nc(C(C)C)n1`, with “inactive”.
Then `CC(=O)Nc1cc([As](=O)(O)O)ccc1O`, with “inactive”; and `CC(C)(N)Cc1ccc(Cl)cc1`, with “inactive”; and `CCN(C(C)=O)c1cccc(-c2ccnc3c(C#N)cnn23)c1`, with 31.6 µM (active).
For `CC[N+]1(C)CCCC(OC(=O)C(O)(c2ccccc2)c2ccccc2)C1` (stereo not drawn), the Potency result is “inactive”.
Then `CC(C)CC(N(C)C)C1(c2ccc(Cl)cc2)CCC1` (stereo not drawn), with “inactive”; and `Oc1ccccc1-c1ccccc1`, with “inactive”; and `Clc1ccc(CCC(Cn2ccnc2)Sc2c(Cl)cccc2Cl)cc1` (stereo not drawn), with “inactive”.
Then `CCCC1CCCCN1` (stereo not drawn), with “inactive”; and `CN1CCN(C(=O)O[C@H]2c3nccnc3C(=O)N2c2ccc(Cl)cn2)CC1`, with “inactive”; and `C[C@]12CCC(=O)C(O)=C1CC[C@@H]1[C@@H]2CC[C@]2(C)C(=O)CC[C@@H]12`, with “inactive”.
Then `CC1NCCOC1c1ccccc1` (stereo not drawn), with “inactive”; and `Clc1cccc(N2CCNCC2)c1`, with “inactive”.
Turning to `C=C1C[C@@H]2[C@H](CC[C@]3(C)C(=O)CC[C@@H]23)[C@@]2(C)C=CC(=O)C=C12`, the Potency entry is “inactive”.
Regarding `COC[C@@H](NC(C)=O)C(=O)NCc1ccccc1`, the Potency entry was “inactive”.
Then `O=C(O)c1ccc2[nH]cc(CCCCN3CC=C(c4ccccc4)CC3)c2c1`, with “inactive”; and `CCN(CC)CCN1C(=O)CN=C(c2ccccc2F)c2cc(Cl)ccc21`, with “inactive”.
Then `O=C1CC[C@@]2(O)[C@H]3Cc4ccc(O)c5c4[C@@]2(CCN3CC2CC2)[C@H]1O5`, with “inactive”; and `CN(C)CCN(C)CCc1ccc(Cl)c(Cl)c1`, with “inactive”; and `O=[N+]([O-])c1cc([As](=O)(O)O)ccc1O`, with “inactive”.
Take `C=C(C)[C@H]1Cc2c(ccc3c2O[C@@H]2COc4cc(OC)c(OC)cc4[C@@H]2C3=O)O1`: the Potency entry was “inactive”.
Then `N[C@@H]1C[C@H]1c1ccccc1`, with “inactive”; and `N[C@@H](Cc1ccc(N(CCCl)CCCl)cc1)C(=O)O`, with “inactive”; and `Oc1ccc(Cl)cc1Cc1ccccc1`, with “inactive”.
